GLP1R cytotox – cytotoxic in the GLP-1 receptor inverse agonist counter-screen. Potency, µM (titrated, usually from 38.3 µM), without a hit: at the top dose activity change, negative = inhibition, actives largely listed as inhibitors. HEK293 cAMP-luciferase reporter cells, luminescence, 24 h. 410,000 tested, 0.13% active;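 further: loss of luciferase light is scored as toxicity; on the % scale 0 is the no-effect control and ±100 the full control effect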
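Here, cytotoxicity is scored as loss of luminescence. The MLSMR collection was tested on cells seeded in medium containing 10% Nu serum, with a 24 hr compound exposure preceded by 12 hours of culture.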
GLP-1R inv ag – inverse agonists of human GLP-1 receptor. P43220. HEK293 GLP-1R CRE-luciferase, luminescence, 24 h; GLP-1R form is constitutively active. Potency, µM (doses to about 38.3 µM), for the others: at the highest dose activity change, negative = inhibition, most hits filed as inhibitors. 410,000 tested, 1.6% active. AID 624417; further: on the % scale 0 is the no-effect control and ±100 the full control effect; nearly all actives have a fitted effect of over 55% in size
Target sequence (P43220 whole entry, looked up): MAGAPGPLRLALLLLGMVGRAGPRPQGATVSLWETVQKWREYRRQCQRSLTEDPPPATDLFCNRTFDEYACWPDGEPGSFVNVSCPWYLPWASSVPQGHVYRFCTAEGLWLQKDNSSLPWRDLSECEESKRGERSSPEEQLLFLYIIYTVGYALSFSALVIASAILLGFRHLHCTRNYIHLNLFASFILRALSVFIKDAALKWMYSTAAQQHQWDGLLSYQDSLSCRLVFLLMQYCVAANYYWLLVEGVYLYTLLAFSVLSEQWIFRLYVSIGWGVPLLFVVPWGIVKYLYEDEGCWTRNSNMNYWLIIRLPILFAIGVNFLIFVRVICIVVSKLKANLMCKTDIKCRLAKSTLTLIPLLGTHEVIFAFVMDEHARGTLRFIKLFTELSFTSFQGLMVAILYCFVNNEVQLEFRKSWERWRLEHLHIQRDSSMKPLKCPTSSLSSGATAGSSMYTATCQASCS
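Constitutively active GLP-1R drives a cAMP-responsive luciferase in stably transfected HEK293 cells; test compounds are added after overnight (12 h) attachment and left 24 hr, and signal loss in luminescence marks inhibition.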
GLP-1R agonist – GLP-1 receptor (human) agonism; HEK293 GLP-1R CRE-luciferase, luminescence, 4-6 h; cells express a hypersensitive GLP-1R form; Potency, µM (doses to about 45.6 µM), without a hit: top-dose activation, hits mostly activators; 380,000 tested, 0.007% active; AID 624172; further: % of control where 0% means no effect
BRCA1 expr act – activators of BRCA1 expression; MCF7-BRCA1-FFLuc reporter, luminescence, 48 h; response scale: scaled: vehicle 0%, 10 µM genistein 100%; Potency, µM (doses to about 46.1 µM), for the others: at the highest dose activation, most hits filed as activators; 380,000 tested, 1.1% active; AID 624202; further: nearly all actives have a fitted effect of over 80% in size
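MCF7-BRCA1-FFLuc, 2000 cells/well; 2 h attach, 37 °C/5% CO2; compound 48 h; luciferase substrate 15 min; luminescence end-point. Norm. to genistein 10 microM max activation and DMSO; concentration-response curves fitted.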
a7 integrin act – activates integrin-mediated alleviation for muscular dystrophy | alpha7betagal myoblasts, beta-gal FDG fluorescence, 48 h | Potency, µM (highest dose often 38.3 µM), inactives show at the top dose activation, usual class: activators | 350,000 tested, 0.064% active | AID 624291;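 further: 100% = response of the positive control SU9516; nearly all actives have a fitted effect of over 60% in size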
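Alpha7betagal+/- myoblasts (passage 13) were plated 16-24 hr, then exposed to compounds (1:260 dilution of DMSO stock) for 48 hours at 37C. After MPER lysis, β-galactosidase reporter activity was read as FDG fluorescence (ex 480/em 540) after 30 minutes.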
The depositor's hits bear a star; ? = inconclusive; / = not tested or not shown; [ ] = another dose, or the depositor's remark. Only some compounds are listed: those with a hit (about 2.7% of all), similar ones and a draw of the others. The call rests on the fitted dose curve; in most records, active means well fitted curve in the direction sought with a large enough effect; inconclusive means small, poorly fitted or top-dose-only effect, or another doubt; inactive means no such curve, though single readings can be large; an effect the other way counts as inactive or inconclusive. Potency means the concentration at half of the fitted maximal effect.

SMILES | GLP1R cytotox | GLP-1R inv ag | GLP-1R agonist | BRCA1 expr act | a7 integrin act
Cc1ccc(Cl)cc1N1CCN(c2nc3ccc(C(=O)c4ccccc4)cc3n3cnnc23)CC1 | 0% | 4% | / | / | /
O=C(Nc1ccccc1OCc1cc(=O)n2ccccc2n1)Nc1ccccc1C(F)(F)F | -1% | 4% | / | / | /
O=C(CCCN1C(=O)NC2(CCCC2)C1=O)Nc1ccc(F)cc1 | 7% | -20% | 8% | -5% | 17%
CCOc1ncccc1C(=O)NCc1ccccc1F | -6% | 91% | 18% | 4% | 17%
COc1ccc(CNC(=O)CSc2ccsc2[N+](=O)[O-])cc1 | -8% | 6% | 14% | 10µM* | -28%
CC(=O)N1c2c(cc(Br)cc2S(=O)(=O)N2CCN(c3cccc(Cl)c3)CC2)CC1C (configuration not stated) | 4% | 1% | -3% | 3% | /
COCCCNC(=O)CSC1=Nc2ccccc2C2=NC(CCC(=O)NCc3ccccc3OC)C(=O)N12 (configuration not stated) | -22% | ? | / | / | /
Cc1ccc(CSc2ncnc3c2cnn3-c2ccccc2)cc1 | 71% | 1% | -14% | 58% | 26%
Cn1cc(C(=O)O)c(=O)c2cc(S(=O)(=O)N3CCOCC3)ccc21 | -24% | ? | / | / | /
O=C(Nc1ccc2nc3n(c(=O)c2c1)CCCCC3)c1cc([N+](=O)[O-])ccc1F | ? | 11µM* | -3% | -89% | -61%
Cc1ccc2c(c1)cc(C(=O)Nc1ccc(F)cc1F)n2C | -20% | -14% | / | / | /
CC1CCN(CC(O)COC2CC(C)CCC2C(C)C)CC1 (configuration not stated) | ? | -22% | -1% | -36% | -37%
O=C(Oc1ccc(Cl)c2cccnc12)c1cccnc1 | ? | 3.2µM* | -3% | -55% | -40%
COc1cc(Cl)c(CN2CCCC(CO)(Cc3cccc(Cl)c3)C2)cc1OC (configuration not stated) | -14% | 8.9µM* | 5% | -30% | -6%
Cc1ccc(C2(C)NC(=O)N(CC(=O)Nc3ccc(Cl)c(S(=O)(=O)N4CCCCC4)c3)C2=O)cc1 (configuration not stated) | -13% | 10µM* | -3% | -41% | -24%
O=C(CSc1ccccc1C(=O)O)c1ccc(Cl)cc1 | 36% | -2% | 0% | 10µM* | 1%
COc1ccc(Nc2ncnc3c2nc2n3CCCCC2)cc1 | -5% | -3% | 2% | 10µM* | /
Cc1ccc2[nH]c(CSc3nnc(NC(=O)COc4ccc(F)cc4)s3)cc(=O)c2c1 | 32% | 10% | / | / | /
Cn1c(COc2ccccc2Br)nc2ccccc21 | -14% | -13% | 8% | 6.3µM* | 9%
COc1cccc(CCNC(=O)c2ccc(Cn3c(SCc4ccccc4)nc4cccnc43)cc2)c1 | 0% | -24% | / | / | /
COC(=O)c1ccc(/C(O)=C(\C#N)c2nc3ccccc3s2)cc1 | 5% | 0% | 3% | 5µM* | -5%
CCC1(C)Cc2c(sc3nc(SC)n(Cc4ccccc4)c(=O)c23)CO1 (configuration not stated) | 5% | ? | -1% | 13µM* | 0%
Cc1cc(C)cc(NC(=O)c2sc3nc(C)cc(C)c3c2N)c1 | 48% | 19% | 22% | 4µM* | 19%
CCN(CC)c1ccc(NC(=O)C2CCN(S(=O)(=O)c3c(C)noc3/C=C/c3ccccc3F)CC2)c(C)c1 | 3% | 8% | / | / | /
Cc1cc(N/N=C/c2ccc(Cl)cc2)nc(NCc2ccccc2)n1 | -16% | 4.5µM* | 19% | 52% | -2%
SMILES | GLP1R cytotox | GLP-1R inv ag | GLP-1R agonist | BRCA1 expr act | a7 integrin act
CCOc1ccccc1NC(=O)CSc1nnc2[nH]c(=O)cc(-c3ccccc3)n12 | -3% | -7% | / | / | /
COC(=O)c1ccc(/C=C2\Oc3ccccc3NC2=O)cc1 | 9% | 62% | 4% | 2.2µM* | -26%
COc1ccc(C2Nc3ccc(NC(=O)CO)cc3C(=O)N2Cc2cccc(Cl)c2)cc1COc1ccc(NC(C)=O)cc1 (configuration not stated) | / | / | / | -48% | /
COc1cc(OC)c(OC)cc1/C=C/c1ccc2ccccc2[n+]1C | / | / | / | -20% | /
O=[N+]([O-])c1ccc(N/N=C/c2cccs2)nc1 | 3% | -6% | -7% | 4µM* | 15%
CCN1C(=O)c2ccccc2C1Nc1cccc(OCCN2CCCCC2)c1 (configuration not stated) | / | / | -1% | / | /

Assay outcomes as filed in PubChem BioAssay.
